# Compound activity: PubChem BioAssay, several laboratories
# An excerpt weighted towards active compounds, which were near 2.7% of everything screened.
# SENP8 block-1 – inhibitors of human SENP8 protease; inhibition, % at 20 µM; Q96LD8; recombinant SENP8, Nedd8 substrate fluorescence; actives 0.64% (n = 360,000); AID 602440; in the data active means inhibition mostly above about 40%, no sharp cut-off; inactive means mostly below about 27%
# Target sequence (Q96LD8 whole entry, looked up): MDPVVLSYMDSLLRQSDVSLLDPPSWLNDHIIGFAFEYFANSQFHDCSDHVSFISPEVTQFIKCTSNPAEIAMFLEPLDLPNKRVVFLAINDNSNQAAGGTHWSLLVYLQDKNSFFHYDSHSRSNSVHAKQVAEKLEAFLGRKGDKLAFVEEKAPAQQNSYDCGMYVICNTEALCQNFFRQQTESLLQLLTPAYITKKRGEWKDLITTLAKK
# SENP6 block – inhibitors of human SENP6 protease; Q9GZR1; Recombinant SENP6 catalytic domain, aminoluciferin luminescence; inhibition, % at 10 µM; actives 1.8% (n = 330,000); AID 2599;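 active means inhibition above about 50% at the single tested dose, limit read from the data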;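 further: plate controls were DMSO wells with enzyme for no effect and DMSO wells lacking enzyme for full effect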
# SENP7 block – blocks the human protease SENP7. recombinant SENP7, Z-RLRGG-aminoluciferin luminescence, 40 min. AID 434973. Q9BQF6. inhibition, % at 5 µM. actives 1.5% (n = 330,000);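 active means inhibition above about 50% at the single test dose, limit read from the data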;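 further: plate controls were DMSO with enzyme for no effect and no enzyme buffer wells for full effect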
# Target sequence (Q9BQF6 706-1050 limits assumed): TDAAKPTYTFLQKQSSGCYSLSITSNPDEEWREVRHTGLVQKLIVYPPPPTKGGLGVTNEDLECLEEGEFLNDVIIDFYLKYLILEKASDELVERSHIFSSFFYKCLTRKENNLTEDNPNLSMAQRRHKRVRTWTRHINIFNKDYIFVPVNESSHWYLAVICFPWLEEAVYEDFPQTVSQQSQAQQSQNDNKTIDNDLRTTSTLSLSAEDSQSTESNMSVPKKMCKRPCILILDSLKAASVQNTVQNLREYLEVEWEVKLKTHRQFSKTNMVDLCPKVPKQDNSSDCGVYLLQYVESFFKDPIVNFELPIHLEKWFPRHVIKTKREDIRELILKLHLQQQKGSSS
# HSP90 inh – blocks HSP90-mediated luciferase refolding in reticulocyte lysate; Rabbit reticulocyte lysate, luciferase refolding luminescence, 3 h; inhibition, % at 5.6 µM; actives 0.91% (n = 290,000); AID 1789;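 active means inhibition above the screen-wide mean plus 3 SD, computed separately per campaign, cut at about 16% in these data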;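 further: 0% = DMSO wells and 100% = 60 µM geldanamycin wells; inhibitors lower the luminescence because luciferase stays unfolded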
# SENP8 block-2 – blocks the human protease SENP8 | actives 1.2% (n = 330,000) | purified SENP8, Z-RLRGG-aminoluciferin cleavage, luminescence | inhibition, % at 10 µM; in the data active means inhibition above about 50%
# Active calls of the source: *; / = no result given.
SMILES,SENP8 block-1,SENP6 block,SENP7 block,HSP90 inh,SENP8 block-2
Cc1cccc(N=C/C(C(=O)C(F)(F)F)=C(\O)c2ccco2)c1,-135,77*,83*,4,28
C(=C\c1nc(-c2cccnc2)no1)/c1ccccc1,-3,-21,33,4,13
COc1cccc(/C=N/Nc2snc(SC)c2C#N)c1,-205,37,0,-4,5
COc1ccccc1NC(=O)N1CCC(NC(=O)C(Cc2ccccc2F)NC(C)=O)CC1 (stereo not drawn),13,-7,-1,-5,7
O=C(c1cc(-c2ccc(F)cc2)on1)N1CCCCCC1,12,25,-10,17*,-1
CC(C)NC(=O)c1nc2ccccc2s1,15,-14,-3,-2,-7
O=C(CC[C@H]1O[C@@H](n2ccc(=O)[nH]c2=O)[C@H](O)[C@@H]1O)N[C@H](Cc1ccccc1)C(=O)NCC1CCCO1 (stereo partly drawn),33,/,/,/,/
CN1CCSc2ccc(C(=O)Nc3cccc(F)c3)cc21,-418,94*,90*,9,83*
Fc1ccc(N/N=C/c2ccncc2)c(F)c1,1,58*,30,-3,44
COc1ccc(N(CC(=O)NCCSc2ccccn2)S(C)(=O)=O)cc1Cl,1,-5,2,-2,-4
Cc1[nH]n(-c2ccc(Cl)cc2)c(=O)c1N=Nc1cccnc1,43*,-21,9,6,-7
CC(=O)N1CCN(c2ccc(NC(=O)c3ccc(N4CCCC4)c([N+](=O)[O-])c3)cc2Cl)CC1,11,-2,-5,-2,3
CN1C(=O)/C(=C/c2cccc([N+](=O)[O-])c2)C(=O)N1c1ccccc1,45*,-6,7,2,-1
Clc1ccccc1OCc1nc(-c2ccccn2)no1,26,86*,84*,8,69*
COc1ccc(/C=N\n2nnc3ccccc32)cc1,-6,97*,90*,29*,94*
COc1cc(C(=O)Nc2nc3ccccc3[nH]2)ccc1OC(F)F,-24,39,25,-1,4
COc1ccc(C(=O)/C=C/c2ccc(N3CCCCC3)c([N+](=O)[O-])c2)c(OC)c1,41*,/,/,0,/
COc1cc(/C=C2/C(=O)N(c3ccc([N+](=O)[O-])cc3)N=C2N2CCOCC2)ccc1O,64*,42,21,5,-1
Cc1nn(-c2ccccc2)c(Cl)c1/C=C/C(=O)c1ccccc1,42*,-3,4,4,-14
COc1ccc(C(=O)N2CCOC2CNC(=O)C(=O)NCc2ccco2)cc1 (stereo not drawn),15,-4,2,-4,1
Cn1c(=O)c2c(-c3ccccc3)n(-c3ccc(N)cc3)cc2n(C)c1=O,60*,/,/,/,/
COc1ccc(OC)c(NC(=O)C(=O)c2cn(CC(=O)N3CCCC3)c3ccccc23)c1,17,-8,0,-2,-13
O=C(Nc1nc2c(s1)CCCC2)c1cccs1,-37,95*,96*,13,92*
CC(C)C(=O)Nc1nnc(CSCc2ccccc2F)s1,2,-18,-11,4,-11
O=C1c2ccccc2C(c2nnnn2-c2ccc3c(c2)OCCO3)N1CCc1ccc(O)cc1 (stereo not drawn),20,/,/,/,/
SMILES,SENP8 block-1,SENP6 block,SENP7 block,HSP90 inh,SENP8 block-2
Cc1[nH]n(-c2ccccc2)c(=O)c1C(C[N+](=O)[O-])c1ccc(Cl)cc1 (stereo not drawn),45*,23,22,-3,-3
Nc1ccc(C(=O)O)cc1,5,-4,1,/,2
CN(C)c1ccc(/C=N/N=C2/NC(=O)/C(=C/c3ccc([N+](=O)[O-])cc3)S2)cc1,4,69*,34,15,36
O=S(=O)(c1ccccc1)N(CC(O)CN1CCCC1)c1ccccc1 (stereo not drawn),13,-17,8,3,-2
O=C1CCCC/C1=C\Nc1ccc(C(=O)O)c(O)c1,-7,62*,22,-3,36
CN(C)c1ccc(C2C3CCCc4ccccc4C3=NN2C)cc1 (stereo not drawn),-174,-2,2,3,-3
Cc1ccc(C(=O)C2CCN(S(=O)(=O)c3ccccc3C(=O)O)CC2)cc1,7,-14,-1,1,-8
O=c1[nH][nH]c2c(N=Cc3ccccc3O)ccc(F)c12,47*,/,/,2,/
COc1ccc(CCC(=O)OCC(=O)NC2CCCC2)cc1OC,6,/,/,/,/
Cc1nn(-c2ccccc2)c(Cl)c1/C=C1\SC(=S)N(CCCCCC(=O)O)C1=O,54*,-12,6,1,-23
Cc1c(C(=O)NCc2ccc(F)cc2)sc(=O)n1Cc1ccc(C(=O)c2ccccc2)cc1,7,/,/,/,/
CC(=O)Nc1nc(C)c(C(C)=O)s1,10,-5,-10,3,-8
CC(C)CNC(=O)CCc1c[nH]c2ccccc12,9,9,1,0,-3
O=S(=O)(NCC1COc2ccccc2O1)c1ccc2ccccc2c1 (stereo not drawn),12,-7,4,1,-3
CCOC(=O)CNC(=O)CSc1ncnc2c1cnn2-c1ccccc1,-66,35,20,2,17
COC(=O)c1cc(=O)n(Cc2ccc(OC)cc2)c(=NCc2ccc(OC)cc2)s1,16,-3,0,1,8
CC(C)C/C(O)=C/c1nc2cc(Cl)ccc2oc1=O,-11,16,10,6,-9
O=[N+]([O-])c1ccccc1NCCOc1ccccc1,16,82*,73*,0,60*
O=C(CN1CCN(S(=O)(=O)c2ccccc2)CC1)N1CCCCC1,7,-30,-3,/,-20
Cc1cccc(C)c1-n1nnnc1C(C)(C)N1CCN(N=O)CC1,18,-8,-12,2,-7
C/C(=N\Nc1ccc(S(N)(=O)=O)cc1[N+](=O)[O-])c1ccccc1O,39,-22,-1,-2,-10
Cc1occc1C(=O)N/N=C/c1ccc(OCc2ccccc2)cc1,16,90*,90*,10,80*
O=C(Cc1ccccc1)NC1(O)C(=O)c2ccccc2C1=O,50*,42,13,-4,30
CC(=O)Nc1ccc(C23CC4CC(CC(C4)C2)C3)cc1,1,-24,-6,-1,0
Clc1ccc(-c2cnc3ccccc3n2)cc1,-4,90*,92*,-8,85*
Cn1ncc(Br)c1NC(=O)Nc1ccccc1,17,13,9,2,-9
CCOc1ccc(S(=O)(=O)N2CCN(C(=O)c3cc(-c4ccccc4)nn3-c3ccccc3)CC2)cc1,-6,8,0,/,6
O=C(CNC1CCCC1)Nc1cc(Cl)ccc1[N+](=O)[O-],20,0,-4,8,-1
CN(/N=C/c1ccc2c(c1)OCO2)c1ccccc1,19,63*,57*,-6,64*
O=C(O)CCSc1nnc(-c2ccc3c(c2)OCO3)o1,-1,2,-9,16*,2
